# From PubChem BioAssay
# Sampled rows, rich in hits. Any-hit rate of the full collection: about 5.5%.
# BCR signal inh: qHTS Assay to Find Inhibitors of Chronic Active B-Cell Receptor Signaling. ABC-DLBCL IkBa-CBG/CBR reporter, luminescence ratio, 4 h. Potency, µM (series often up to 46.1 µM), inactives show top-dose activity change, negative = inhibition, usual class: inhibitors. 0.05% of 340,000 active; active means well fitted inhibition curve with a large enough effect in the signal ratio, with a control signal flat, not every such curve was filed as active; inconclusive means small, poorly fitted or top-dose-only effect, or effect the other way, or a change in a side signal; the % refers to the signal ratio;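 further: plate controls were basal doxycycline-induced cells for no effect and cells given 10 µM MG132 for full effect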
#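 Doxycycline induced both beetle luciferases in TMD8 lymphoma cells; IKK-driven degradation limits the IkappaBalpha-fused green signal, while red luminescence normalises for cell number and nonspecific effects. Compounds tested up to 46 uM, 4 hrs.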
# Gal4-VP16 FLuc: VP16 counterscreen qHTS for inhibitors of ROR gamma transcriptional activity; Potency, µM (titrated, usually from 53.6 µM), for the others: at the highest dose activity, negative = inhibition, most hits filed as inhibitors; Drosophila S2 Gal4-VP16 UAS-luciferase, luminescence, 20 h; 3.5% of 310,000 active; AID 2546, 2010;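 further: Gal4-VP16 expression switched on by copper sulfate through the metallothionein promoter; on the % scale 0 is the no-effect control and ±100 the full control effect; nearly all actives have a fitted effect of over 50% in size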
# RORg inh: qHTS for inhibitors of ROR gamma transcriptional activity. Nuclear receptor ROR-gamma (Mus musculus), P51450. Drosophila S2 Gal4-RORgamma UAS-luciferase reporter, 20 h. 5.4% of 310,000 active. AID 2551, 2010. Potency, µM (highest dose often 53.6 µM), inactives show top-dose activity change, negative = inhibition, usual class: inhibitors; further: on the % scale 0 is the no-effect control and ±100 the full control effect; nearly all actives have a fitted effect of over 60% in size
# Target sequence (P51450 whole entry, looked up, the tested form may be a part): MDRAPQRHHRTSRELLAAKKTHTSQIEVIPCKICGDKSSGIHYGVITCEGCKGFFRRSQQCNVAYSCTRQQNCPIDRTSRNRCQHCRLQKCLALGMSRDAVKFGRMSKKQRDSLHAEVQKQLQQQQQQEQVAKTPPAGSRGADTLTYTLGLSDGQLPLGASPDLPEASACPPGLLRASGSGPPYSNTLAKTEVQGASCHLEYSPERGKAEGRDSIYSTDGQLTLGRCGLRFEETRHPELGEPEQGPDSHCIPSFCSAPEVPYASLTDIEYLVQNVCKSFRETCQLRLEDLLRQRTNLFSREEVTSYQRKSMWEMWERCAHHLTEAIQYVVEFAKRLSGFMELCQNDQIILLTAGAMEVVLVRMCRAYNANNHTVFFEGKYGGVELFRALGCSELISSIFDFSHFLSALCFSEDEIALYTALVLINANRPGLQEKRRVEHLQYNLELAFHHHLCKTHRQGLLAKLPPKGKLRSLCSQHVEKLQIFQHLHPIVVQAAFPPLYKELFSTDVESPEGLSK
#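 ROR gamma transcriptional activity was tracked as Gal4-UAS luciferase output in stably transfected Drosophila Schneider cells, with compound added 1 hr before 700 uM copper sulfate induction and a 20 hr ambient-temperature incubation.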
# Mito fusion yeast: qHTS Assay for Small Molecule Inhibitors of Mitochondrial Division or Activators of Mitochondrial Fusion. S. cerevisiae fusion-defective mutant growth rescue, CellTiterGlo 48 h. Potency, µM (top dose mostly 46.1 µM), for the others: at the top dose growth rescue (activation), actives largely listed as activators. 0.23% of 320,000 active; further: % of control where 0% means no effect; nearly all actives have a fitted effect of over 45% in size
#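 Yeast fusion mutant, YPEG (non-fermentable carbon), compound, 48 h at 37C non-permissive; CellTiterGlo added, 10 min RT, luminescence read. Rescued growth = division inhibition.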
# uPA surface inh: qHTS for Inhibitors of Cell Surface uPA Generation; cell surface uPA generation assay, qHTS; 0.31% of 330,000 active; AID 540303, 2011; Potency, µM (top dose mostly 38.3 µM), without a hit: at the top dose activity change, negative = inhibition, usual class: inhibitors; active means well fitted inhibition curve with a large enough effect; inconclusive means small, poorly fitted or top-dose-only effect; inactive means no such curve, though single readings can be large or run the other way; tested in mouse RAW 264.7 cells; further: on the % scale 0 is the no-effect control and ±100 the full control effect; nearly all actives have a fitted effect of over 55% in size
# a7 integrin act: qHTS for Activators of Integrin-Mediated Alleviation for Muscular Dystrophy; alpha7betagal myoblasts, beta-gal FDG fluorescence, 48 h; Potency, µM (titrated, usually from 38.3 µM), without a hit: at the top dose activation, most hits filed as activators; 0.064% of 350,000 active; AID 624291, 2012;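 further: 100% = response of the positive control SU9516; nearly all actives have a fitted effect of over 60% in size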
#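 Alpha7betagal+/- myoblasts (passage 13) were plated 16-24 hr, then exposed to compounds (1:260 dilution of DMSO stock) for 48 hours at 37C. After MPER lysis, β-galactosidase reporter activity was read as FDG fluorescence (ex 480/em 540) after 30 minutes.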
# An asterisk follows results filed as active; ? = inconclusive; · = no result shown; [ ] = another dose, or the depositor's remark. Unless noted, the call rests on the fitted dose curve; in most records, active means well fitted curve in the direction sought with a large enough effect; inconclusive means small, poorly fitted or top-dose-only effect, or another doubt; inactive means no such curve, though single readings can be large; an effect the other way counts as inactive or inconclusive. Potency means the concentration at half of the fitted maximal effect.
SMILES,BCR signal inh,Gal4-VP16 FLuc,RORg inh,Mito fusion yeast,uPA surface inh,a7 integrin act
CCc1nc2sc3c(c2c(=S)[nH]1)CC(C)(C)OC3,-6%,6.3µM*,2µM*,-27%,-2%,-14%
CO/N=C/c1c(-c2ccc(Cl)cc2)nc2cc(C)ccn12,1%,6%,8.9µM*,-6%,-3%,-29%
S=c1[nH]nc(CCc2nc3ccccc3[nH]2)n1-c1ccccc1,0%,-15%,3%,1%,14%,-3%
CC1OC(OC2CCC3(C)C(CCC4C3CC(O)C3(C)C(C5=CC(=O)OC5)CCC43O)C2)CC(O)C1OC1CC(O)C(OC2CC(O)C(OC3OC(CO)C(O)C(O)C3O)C(C)O2)C(C)O1 (stereo unspecified),·,8%,-10%,·,·,·
NC(=S)N/N=C1\CC(c2ccc3c(c2)OCCO3)Oc2ccc(F)cc21 (stereo unspecified),?,6.3µM*,6.3µM*,-2%,3%,-18%
COc1ccc(-c2cc(=O)oc3cc(OCC(=O)Nc4ccc(CCO)cc4)ccc23)cc1,-1%,-4%,8%,0%,-4%,0%
CCN(CC)S(=O)(=O)c1ccc(-c2nnc3sc4cccc(C)c4n23)cc1,-13%,-2%,2.2µM*,0%,-14%,0%
CCn1nccc1C(=O)Nc1nc2ccccc2n1CCN1CCCCC1,?,?,16µM*,1%,4%,-11%
COc1ccc(-c2csc(NC(=S)NC(=O)c3cccs3)n2)cc1Br,0%,11µM*,4.5µM*,-2%,0%,12%
COc1ccccc1C1c2ccc3ccccc3c2Oc2ncn(CCCO)c(=N)c21 (stereo unspecified),?,-9%,-38%,11%,1%,-61%
COc1ccc(-c2cc(=O)c3c(O)c(OC)c(O)cc3o2)cc1,?,10µM*,?,7%,10µM*,0%
Cc1ccc(S(=O)(=O)NCCC(=O)NNC(=O)c2ccccc2Cl)cc1C,?,·,·,-1%,14%,12%
Cc1[nH]c(=S)sc1Cc1ccc(F)cc1,-5%,10µM*,4µM*,7%,-8%,-9%
S=C(Nc1ccccc1)N1CCN(C/C=C/c2ccccc2)CC1,?,?,11µM*,-5%,-5%,-39%
CC1CC(C)(C)OC(C[N+]2(C)CCCCC2)O1 (stereo unspecified),?,0%,4%,-6%,2%,7%
CC(C)NC(=O)NC(=O)COC(=O)CCCSc1nc2ccccc2s1,?,6.3µM*,11µM*,1%,-2%,-6%
COc1cc(/C=C/C(=O)OCC(=O)NCc2ccco2)ccc1OC(F)F,-5%,4µM*,2.5µM*,-9%,?,-1%
Cc1cc(C)c(C#N)c(SCC(=O)c2ccccc2)n1,0%,-7%,2%,?,4%,-2%
CCOC(=O)c1ccc(-n2[nH]c(-c3ccccc3)cc2=O)cc1,?,5.6µM*,?,-7%,·,-19%
CCc1nc(SCC(=O)N2c3ccccc3CC2C)c2c(C)c(C)sc2n1 (stereo unspecified),?,?,37%,6%,-13%,-28%
COc1cc(NC(=O)c2cc(-c3ccc4c(c3)OCO4)on2)cc(OC)c1OC,-15%,-21%,-19%,-13%,-1%,-35%
COC(=O)c1nn(C)c(=O)[nH]c1=O,·,·,·,·,2%,41%
COc1ccc(C(CCN(Cc2ccc(OC)c(OC)c2)C(C)=O)c2ccccc2)cc1 (stereo unspecified),?,?,?,16%,-19%,31%
CC(C)(C)NC(=S)NNC(=O)[C@H]1C[C@@H]1c1ccccc1,?,-23%,0.56µM*,-2%,0%,-1%
Cc1nn(C)c(C(=O)NC(=S)Nc2ccccc2Br)c1Cl,?,14µM*,8.9µM*,-1%,5%,-15%
SMILES,BCR signal inh,Gal4-VP16 FLuc,RORg inh,Mito fusion yeast,uPA surface inh,a7 integrin act
O=S(=O)(Nc1cccc(-c2nnco2)c1)c1ccc(F)cc1F,?,5%,37%,-2%,2%,?
Cc1onc(-c2c(Cl)cccc2Cl)c1C(=O)Nc1nccs1,8%,?,10µM*,-5%,0%,8%
CCOc1ccc(-c2cc(CCCC(=O)NCc3ccc(C)cc3)no2)cc1,?,?,1.3µM*,-3%,-9%,20%
COc1cc([N+](=O)[O-])ccc1NC(=S)NC(=O)CC(C)(C)C,9%,-6%,10µM*,-3%,3%,?
CCNc1nc(NCC)nc(ON=C(C)C)n1,0%,-5%,?,-2%,·,·
O=C(N/N=C/c1cccc2ccccc12)c1ccncc1,-5%,-4%,-22%,0%,4%,4%
CCCn1c(C(C)NC(=O)c2ccccc2)n[nH]c1=S (stereo unspecified),-4%,-4%,17%,-2%,2%,4%
Cc1cccc(-n2c(C)c(-c3ccccc3)[nH]c2=S)c1,20%,7.9µM*,1.1µM*,-10%,-4%,-23%
CC(=O)c1ccc(N2CCN(Cc3nc(Cc4ccccc4)no3)CC2)cc1,-1%,?,3.5µM*,1%,0%,14%
CCN(Cc1cc(=O)n2ccsc2n1)Cc1nc2cc(OC)c(OC)cc2c(=O)[nH]1,-5%,-1%,-42%,1%,0%,27%
COc1ccc([C@H]2OCC3C2CO[C@@H]3c2ccc(OC)c(OC)c2)cc1OC (stereo partly specified),·,-11%,2%,·,·,·
COc1c(F)c(F)c(C(=O)Nc2cccc(Cl)c2N2CCOCC2)c(F)c1F,·,-4%,4%,0%,14%,27%
O=C(Cl)c1c(Cl)cccc1Cl,·,4%,0%,·,·,·
O=C(Nc1nc(-c2ccccn2)cs1)Nc1ccc(F)cc1F,?,?,3.5µM*,-3%,-6%,-50%
Cc1ccc(S(=O)(=O)Nc2ccsc2C#N)cc1,-1%,-4%,18%,?,5%,?
S=c1[nH]nc(Cc2ccc(Cl)cc2)n1-c1ccc2c(c1)OCCO2,-16%,-21%,2.8µM*,-2%,6%,-35%
O=C(N/N=C/c1ccc(-c2ccc(S(=O)(=O)Nc3ncccn3)cc2)o1)c1cc2ccccc2cc1O,?,6%,1%,1%,5%,-5%
CCOC(=O)Cc1csc(SCC(=O)c2c(N)n(CC(C)C)c(=O)n(C)c2=O)n1,0%,10µM*,?,3%,-11%,-62%[7.66 µM]
O=C(CCCN1C(=O)/C(=C/c2ccc(F)cc2)SC1=S)NCCCn1ccnc1,?,?,8.9µM*,0%,-14%,-33%
COCCOC(=O)c1ccccc1C(=O)OCCOC,·,9%,-9%,·,·,·
CCCn1nnnc1SCC(=O)NCc1cccs1,10%,6%,0%[10 µM],2%,1%,-2%
COc1ccc(C(=O)Cn2c(=O)n3nc(CCn4nc(C)cc4C)nc3c3cc(OC)c(OC)cc32)cc1,6%,·,·,·,·,·
CC(C)(C)c1ccc(Oc2ccc(NC(=O)c3ccco3)cn2)cc1,?,?,?,29%,1.3µM*,-5%
O=C(CN1CCCc2ccccc21)N/N=C/c1ccccc1O,?,0.32µM*,0.25µM*,-10%,-9%,-4%
